About 83,000 compounds went through this panel and 20% of them were active in at least one assay; those are over-represented in the sample as a whole.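 Cell lines were cultured in 96-well plates, exposed to a single compound concentration, and assessed for percent growth 48 hours later.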 Activity calls are given as the source filed them. Rule for the calls: active = growth percent below 10; inactive = the rest.
What was measured:
Test in all cases: NCI-60 one-dose screen, 48 h (100 = growth as untreated, 0 = no growth, -100 = all killed)
Conditions in all cases: 10 µM unless noted
HCT-15 colon = system: HCT-15 colon
HT29 colon = system: HT29 colon
SNB-75 CNS = system: SNB-75 CNS
SNB-19 CNS = system: SNB-19 CNS
U251 CNS = system: U251 CNS
PC-3 prostate = system: PC-3 prostate
SK-MEL-5 melanoma = system: SK-MEL-5 melanoma
UACC-62 melanoma = system: UACC-62 melanoma
LOX IMVI melanoma = system: LOX IMVI melanoma
SK-MEL-28 melanoma = system: SK-MEL-28 melanoma

Measured: growth

CCOC(=O)C/C(=N\Nc1cc(=O)[nH]c2ccc(C)cc12)C(=O)OCC
inactive: HCT-15 colon 103% | HT29 colon 112% | SNB-75 CNS 94.7% | SNB-19 CNS 97.8% | U251 CNS 103% | PC-3 prostate 91.4% | SK-MEL-5 melanoma 96.8% | UACC-62 melanoma 91.1% | LOX IMVI melanoma 102% | SK-MEL-28 melanoma 99.3%

C#CCOc1ccc2nc(CCl)c(Cl)c(Nc3cccc(C(F)(F)F)c3)c2c1
inactive: HCT-15 colon 36.3% | HT29 colon 75.6% | SNB-75 CNS 70.5% | SNB-19 CNS 98.5% | U251 CNS 77.3% | PC-3 prostate 85.1% | SK-MEL-5 melanoma 58.2% | UACC-62 melanoma 71.2% | SK-MEL-28 melanoma 108%
active: LOX IMVI melanoma -1.15%

Cc1ccc(S(=O)(=O)OCC#CCOS(=O)(=O)c2ccc(C)cc2)cc1
inactive: HCT-15 colon 72.3% | HT29 colon 50.3% | SNB-19 CNS 70.1% | U251 CNS 22.6% | PC-3 prostate 70.4% | SK-MEL-5 melanoma 59.4% | UACC-62 melanoma 42.4% | SK-MEL-28 melanoma 74.9%
active: SNB-75 CNS 5% | LOX IMVI melanoma -35.8%

COc1ccc(C=Nc2c(C(=O)Nc3cccc(Cl)c3C)sc3nc(C)c(C(=O)/C=C/c4ccc(OC)cc4)cc23)cc1
inactive: HCT-15 colon 19.6% | SNB-19 CNS 11.7% | U251 CNS 23.6% | PC-3 prostate 32.8% | LOX IMVI melanoma 19% | SK-MEL-28 melanoma 38.3%
active: HT29 colon 9.21% | SNB-75 CNS -11.3% | SK-MEL-5 melanoma 3.54% | UACC-62 melanoma 7.41%

CCNC(=O)N1CCc2c(Br)c3c(c(OC)c2C1Cc1ccc(OC)cc1)OCO3 (stereo not given)
active: SNB-75 CNS -7.7%
inactive: HCT-15 colon 24.6% | HT29 colon 14.4% | SNB-19 CNS 49.7% | U251 CNS 32.3% | PC-3 prostate 27.9% | SK-MEL-5 melanoma 28.9% | UACC-62 melanoma 20.7% | LOX IMVI melanoma 32.6% | SK-MEL-28 melanoma 55.9%

Cc1cc(O)cc(-c2nn(C)cc2-c2cc(N3CCOCC3)nc(-c3cccnc3)n2)c1
active: SNB-75 CNS 1.48% | SK-MEL-5 melanoma 1.65%
inactive: HCT-15 colon 22.7% | HT29 colon 17.4% | SNB-19 CNS 33.8% | U251 CNS 21.5% | PC-3 prostate 22.7% | UACC-62 melanoma 18.1% | LOX IMVI melanoma 25.6% | SK-MEL-28 melanoma 46.8%

Nc1cc(-c2ccc(Cl)cc2)nn1-c1nnc(/C=C/c2ccco2)c(=O)[nH]1
inactive: HCT-15 colon 38.1% | HT29 colon 44.2% | SNB-75 CNS 67.3% | SNB-19 CNS 57.8% | U251 CNS 50.6% | PC-3 prostate 52.6% | SK-MEL-5 melanoma 46% | UACC-62 melanoma 52.5% | LOX IMVI melanoma 49.9% | SK-MEL-28 melanoma 66.4%

COc1cc(C=C2C(=O)NC(=S)NC2=O)cc(CN2CCCC2)c1O
inactive: HCT-15 colon 105% | HT29 colon 109% | SNB-75 CNS 95.4% | SNB-19 CNS 105% | U251 CNS 96.2% | PC-3 prostate 102% | SK-MEL-5 melanoma 111% | UACC-62 melanoma 99.7% | LOX IMVI melanoma 97.6% | SK-MEL-28 melanoma 115%

CCOC(=O)NCCCC(=O)NCCc1ccccc1
inactive: HCT-15 colon 118% | HT29 colon 110% | SNB-75 CNS 109% | SNB-19 CNS 108% | U251 CNS 99.6% | PC-3 prostate 99.5% | SK-MEL-5 melanoma 99.8% | UACC-62 melanoma 107% | LOX IMVI melanoma 94.2% | SK-MEL-28 melanoma 114%

COc1ccc(/C=C(/C(=O)N2CCNCC2)c2cc(OC)c(OC)c(OC)c2)cc1O
inactive: HCT-15 colon 96.6% | HT29 colon 88.1% | SNB-75 CNS 28.1% | SNB-19 CNS 38.4% | U251 CNS 19.6% | PC-3 prostate 26.8% | SK-MEL-5 melanoma 40% | UACC-62 melanoma 32.5% | LOX IMVI melanoma 44% | SK-MEL-28 melanoma 55.5%

COc1ccccc1/C=C/C(=O)Nc1ccc(F)cc1
inactive: HCT-15 colon 98.4% | HT29 colon 89.1% | SNB-75 CNS 77.9% | SNB-19 CNS 99.8% | U251 CNS 108% | PC-3 prostate 95.7% | SK-MEL-5 melanoma 95.1% | UACC-62 melanoma 89.8% | LOX IMVI melanoma 100% | SK-MEL-28 melanoma 108%

CN(C)c1ccc(C(=S)c2ccc(N(C)C)cc2)cc1
inactive: HCT-15 colon 43% | HT29 colon 30.9% | SNB-75 CNS 78.1% | SNB-19 CNS 72.6% | U251 CNS 62.4% | PC-3 prostate 71.2% | SK-MEL-5 melanoma 30.5% | UACC-62 melanoma 52.2% | LOX IMVI melanoma 69% | SK-MEL-28 melanoma 84.4%

Cc1ccc(C(=O)c2ccc(CC(=O)N/N=C/c3cccc(O)c3O)n2C)cc1
inactive: HCT-15 colon 15.7% | HT29 colon 86.7% | SNB-75 CNS 25.4% | SNB-19 CNS 46% | U251 CNS 26% | PC-3 prostate 59.2% | SK-MEL-5 melanoma 34.6% | UACC-62 melanoma 39.1% | LOX IMVI melanoma 17.3% | SK-MEL-28 melanoma 80%

N=C(N)c1ccc(OCCSCCOc2ccc(C(=N)N)cc2)cc1
inactive: HCT-15 colon 85.1% | HT29 colon 85.4% | SNB-75 CNS 71.2% | SNB-19 CNS 56.7% | U251 CNS 48% | PC-3 prostate 90.6% | SK-MEL-5 melanoma 41.4% | UACC-62 melanoma 67.4% | LOX IMVI melanoma 90.5% | SK-MEL-28 melanoma 92.2%

c1ccc(-c2c(-c3ccccc3)[n+](Cc3ccc4ccccc4c3)cn2Cc2ccc3ccccc3c2)cc1
active: HCT-15 colon -93.3% | HT29 colon -89.9% | SNB-75 CNS -67.6% | SNB-19 CNS -66.4% | U251 CNS -90% | PC-3 prostate -91.8% | SK-MEL-5 melanoma -100% | UACC-62 melanoma -73.2% | LOX IMVI melanoma -99.5% | SK-MEL-28 melanoma -91.5%

O=C(Oc1ccc2c(c1)sc1nc(-c3ccccc3)[nH]c(=O)c12)C(F)(F)F
inactive: HCT-15 colon 22.2% | HT29 colon 75.6% | SNB-75 CNS 10.7% | SNB-19 CNS 45.6% | U251 CNS 28.9% | PC-3 prostate 43.1% | SK-MEL-5 melanoma 11.6% | UACC-62 melanoma 11.3% | LOX IMVI melanoma 18.8% | SK-MEL-28 melanoma 36%

COc1cc(C=Nc2oc(-c3ccccc3)c(-c3ccccc3)c2C#N)cc(CN2CCCC2)c1O
inactive: HCT-15 colon 103% | HT29 colon 107% | SNB-75 CNS 66.8% | SNB-19 CNS 94.6% | U251 CNS 93.2% | PC-3 prostate 86.8% | SK-MEL-5 melanoma 104% | UACC-62 melanoma 86.5% | LOX IMVI melanoma 96.5% | SK-MEL-28 melanoma 112%

COc1ccc(Cl)cc1Nc1nc(C(F)(F)F)ccc1C(=O)N/N=C/c1ccc([N+](=O)[O-])cc1
inactive: SNB-75 CNS 29.5% | SNB-19 CNS 22.9% | UACC-62 melanoma 17.3% | SK-MEL-28 melanoma 22.8%
active: HCT-15 colon 3.38% | HT29 colon 2.62% | U251 CNS -27% | PC-3 prostate -5.64% | SK-MEL-5 melanoma -17.7% | LOX IMVI melanoma -32.8%

OC1CSSC1Cn1cnc2c(Nc3ccc(OCc4cccc(F)c4)c(Cl)c3)ncnc21 (stereo not given)
inactive: SNB-75 CNS 54.1%
active: HCT-15 colon -64% | HT29 colon 3.96% | SNB-19 CNS -49.4% | U251 CNS -26.3% | PC-3 prostate -69.3% | SK-MEL-5 melanoma -55.6% | UACC-62 melanoma -68.9% | LOX IMVI melanoma -82.6% | SK-MEL-28 melanoma -9.14%

CCOC(=O)c1[nH]cc2c1CCc1sc(Nc3ccccn3)nc1-2
inactive: HCT-15 colon 67.2% | HT29 colon 77% | SNB-75 CNS 82.2% | SNB-19 CNS 85.2% | U251 CNS 69% | PC-3 prostate 56.7% | SK-MEL-5 melanoma 63.5% | UACC-62 melanoma 86.5% | LOX IMVI melanoma 81.7% | SK-MEL-28 melanoma 103%

COc1cc(Cc2cc(OC)c(O)c(OC)c2)cc(OC)c1O
inactive: HCT-15 colon 60.9% | HT29 colon 110% | SNB-75 CNS 82.2% | SNB-19 CNS 102% | U251 CNS 102% | PC-3 prostate 80.2% | SK-MEL-5 melanoma 101% | UACC-62 melanoma 94.9% | LOX IMVI melanoma 80.7% | SK-MEL-28 melanoma 82.4%

COc1ccc(CNc2ccc3nc(NC(=O)CN4CCCCCC4)sc3c2)cc1
inactive: HCT-15 colon 70.9% | HT29 colon 60.6% | SNB-75 CNS 131% | SNB-19 CNS 96.1% | U251 CNS 85.4% | PC-3 prostate 65.8% | SK-MEL-5 melanoma 67.8% | UACC-62 melanoma 73.8% | LOX IMVI melanoma 78.5% | SK-MEL-28 melanoma 101%

COc1ccc(C(=O)/C=C/c2ccccc2)cc1S(N)(=O)=O
inactive: HCT-15 colon 44.1% | HT29 colon 63.6% | SNB-75 CNS 87.2% | SNB-19 CNS 40% | U251 CNS 26.2% | PC-3 prostate 74% | SK-MEL-5 melanoma 88.2% | UACC-62 melanoma 79.2% | LOX IMVI melanoma 42% | SK-MEL-28 melanoma 107%

c1cc(OCCN2CCCC2)ccc1CNc1ccc2nc(CCC3CCCCC3)[nH]c2c1
inactive: SNB-75 CNS 64.1% | SNB-19 CNS 68.7% | PC-3 prostate 52% | UACC-62 melanoma 62.8%
active: HCT-15 colon 3.99% | HT29 colon 7.25% | U251 CNS 4.28% | SK-MEL-5 melanoma -96.5% | LOX IMVI melanoma -78.5% | SK-MEL-28 melanoma -85.3%

CNC(=O)c1cc(Oc2ccc3c(c2)sc2nc(-c4ccc(NC(=O)[C@@H](NC(=O)OC)C(C)C)cc4)cn23)ccn1
active: SK-MEL-5 melanoma 5.33%
inactive: HCT-15 colon 73.2% | HT29 colon 72.1% | SNB-75 CNS 99.5% | SNB-19 CNS 91.1% | U251 CNS 81.6% | PC-3 prostate 40.2% | UACC-62 melanoma 42.9% | LOX IMVI melanoma 67.2% | SK-MEL-28 melanoma 75.7%

CC1=C2CC/C(C)=C/CC[C@]3(C)O[C@H]3CC/C(C)=C/[C@H]2OC1
inactive: HCT-15 colon 97.9% | HT29 colon 94.7% | SNB-75 CNS 86.6% | SNB-19 CNS 98.5% | U251 CNS 94.7% | PC-3 prostate 87.5% | SK-MEL-5 melanoma 108% | UACC-62 melanoma 92.1% | LOX IMVI melanoma 101% | SK-MEL-28 melanoma 96.5%

[N-]=[N+]=NCC1OC(n2cnc3c(NC(=O)Nc4ccccc4)ncnc32)C2OC(=O)CC12 (stereo not given)
inactive: HCT-15 colon 91.2% | HT29 colon 109% | SNB-75 CNS 93.7% | SNB-19 CNS 106% | U251 CNS 110% | PC-3 prostate 97.4% | SK-MEL-5 melanoma 106% | UACC-62 melanoma 107% | LOX IMVI melanoma 93.2% | SK-MEL-28 melanoma 118%

From PubChem BioAssay (NCI)
